Measurements from PubChem BioAssay.
Inconclusive results are not listed. Active and inactive are the calls of the source.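 The calls were made as follows, unless noted: active = GFP signal, as percent of the solvent control, above the screen mean plus 3 SD, about 149; inconclusive = no reading because the compound's own fluorescence upset strain identification; inactive = the rest.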

How the values were obtained:
[1] = yeast TOR pathway RPL19A-GFP modulators, primary screen, cell-based, S. cerevisiae, multiplex flow cytometry (AID 1862; in the data active = percent of DMSO control GFP below about 86%;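 also: lower values mimic rapamycin by blocking the RPL19A rise seen in DMSO cells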); settings: S. cerevisiae RPL19A-GFP strain, flow cytometry fluorescence, 3 h; at 10 µM; stronger effect = lower value
[2] = modulators of MEP2-GFP levels in yeast, primary screen, S. cerevisiae, multiplex flow cytometry (AID 1867;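 active = GFP response, as percent of the DMSO control, above the screen-wide mean plus 3 SD, about 139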;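 also: median GFP channel fluorescence of barcode-gated MEP2-GFP cells measured by flow cytometry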); settings: S. cerevisiae MEP2-GFP strain, 3 h, at 10 µM, stronger effect = higher value, 100% means same as DMSO wells
[3] = modulators of CIT2-GFP expression in yeast, primary screen, S. cerevisiae, GFP fusion, multiplex flow cytometry (AID 1870;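 active = percent response above a set limit, the screen-wide mean plus 3 SD, cut at about 130% in these data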;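 also: barcoded CIT2-GFP strain pooled with four other GFP strains with rapamycin as positive control; median GFP fluorescence per well over plate mean of DMSO wells so 100% = DMSO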); settings: 3 h, at 10 µM, stronger effect = higher value
[4] = modulators of LAP4-GFP expression in yeast, primary screen, S. cerevisiae, multiplex flow cytometry (AID 1873); settings: 3 h, at 10 µM, stronger effect = higher value
[5] = modulators of AGP1-GFP expression in yeast TOR pathway, primary screen, cell-based, multiplex flow cytometry, S. cerevisiae (AID 1887;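 active = GFP signal above the screen-wide mean plus 3 SD, that is over about 124.5% of the solvent control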;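 also: AGP1-GFP fusion strain of S. cerevisiae within a five-strain barcoded multiplex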); settings: 3 h, at 10 µM, stronger effect = higher value
[6] = inhibitors of CD8+ T cell-vesicle binding, pilot screen, LFA-1/ICAM-1 modulator project, MLPCN validation set, flow cytometry (AID 2523;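 active = response below a set limit, under 55% cells CD8-positive and vesicle-bound, and CD8 cells' 90th-percentile brightness under 279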;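 as to vesicle binding response: mean PE anti-B7-1 fluorescence of CD8+ cells relative to row control; 100% = QL9-loaded vesicles with DMSO vehicle in the same plate row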); settings: 2C mouse CD8+ T cells, at 7 µM, stronger effect = lower value; double positive events: measured here: CD8+/vesicle+ event percentage
[7] = target: Integrin beta-1 (Homo sapiens) + Integrin alpha-4 (Homo sapiens) (UniProt P13612+P05556); experiment: inhibition of HUTS-21 binding to VLA-4, pilot screen, VLA-4 allosteric modulator project, U937 cells, HUTS-21 mAb, flow cytometry, validation set (AID 2674;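 active = inhibition above 50%, about 3 SD of the validation set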;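 also: antibody binding induced by the VLA-4 ligand LDV present at three times its Kd; 0% = LDV ligand with antibody and no compound and 100% = antibody without LDV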); settings: HUTS-21 LIBS mAb binding, at 6.7 µM, stronger effect = higher value, binding induced by LDV ligand
Integrin beta-1 (Homo sapiens) + Integrin alpha-4 (Homo sapiens), sequence (P05556 whole entry, looked up): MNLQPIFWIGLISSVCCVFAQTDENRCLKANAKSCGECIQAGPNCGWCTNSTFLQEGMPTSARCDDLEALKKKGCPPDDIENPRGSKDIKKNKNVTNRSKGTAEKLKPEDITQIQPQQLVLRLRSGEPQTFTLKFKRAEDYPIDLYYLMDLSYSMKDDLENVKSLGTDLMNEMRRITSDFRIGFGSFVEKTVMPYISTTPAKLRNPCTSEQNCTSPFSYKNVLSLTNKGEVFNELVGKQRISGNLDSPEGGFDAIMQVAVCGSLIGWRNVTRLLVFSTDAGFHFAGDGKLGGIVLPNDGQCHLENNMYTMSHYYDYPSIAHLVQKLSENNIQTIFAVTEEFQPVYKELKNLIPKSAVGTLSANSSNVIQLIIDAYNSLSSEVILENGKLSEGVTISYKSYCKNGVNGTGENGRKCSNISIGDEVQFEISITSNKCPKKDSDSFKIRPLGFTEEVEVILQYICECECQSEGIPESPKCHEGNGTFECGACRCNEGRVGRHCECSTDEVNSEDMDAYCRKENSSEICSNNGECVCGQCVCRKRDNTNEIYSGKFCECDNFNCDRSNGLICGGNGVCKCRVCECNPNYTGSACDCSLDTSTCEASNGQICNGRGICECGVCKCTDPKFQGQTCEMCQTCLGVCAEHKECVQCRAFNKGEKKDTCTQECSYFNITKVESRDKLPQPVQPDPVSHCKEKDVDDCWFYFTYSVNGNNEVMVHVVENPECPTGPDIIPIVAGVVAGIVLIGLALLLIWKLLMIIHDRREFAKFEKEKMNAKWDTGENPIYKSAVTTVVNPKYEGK
Integrin beta-1 (Homo sapiens) + Integrin alpha-4 (Homo sapiens), sequence (P13612 whole entry, looked up): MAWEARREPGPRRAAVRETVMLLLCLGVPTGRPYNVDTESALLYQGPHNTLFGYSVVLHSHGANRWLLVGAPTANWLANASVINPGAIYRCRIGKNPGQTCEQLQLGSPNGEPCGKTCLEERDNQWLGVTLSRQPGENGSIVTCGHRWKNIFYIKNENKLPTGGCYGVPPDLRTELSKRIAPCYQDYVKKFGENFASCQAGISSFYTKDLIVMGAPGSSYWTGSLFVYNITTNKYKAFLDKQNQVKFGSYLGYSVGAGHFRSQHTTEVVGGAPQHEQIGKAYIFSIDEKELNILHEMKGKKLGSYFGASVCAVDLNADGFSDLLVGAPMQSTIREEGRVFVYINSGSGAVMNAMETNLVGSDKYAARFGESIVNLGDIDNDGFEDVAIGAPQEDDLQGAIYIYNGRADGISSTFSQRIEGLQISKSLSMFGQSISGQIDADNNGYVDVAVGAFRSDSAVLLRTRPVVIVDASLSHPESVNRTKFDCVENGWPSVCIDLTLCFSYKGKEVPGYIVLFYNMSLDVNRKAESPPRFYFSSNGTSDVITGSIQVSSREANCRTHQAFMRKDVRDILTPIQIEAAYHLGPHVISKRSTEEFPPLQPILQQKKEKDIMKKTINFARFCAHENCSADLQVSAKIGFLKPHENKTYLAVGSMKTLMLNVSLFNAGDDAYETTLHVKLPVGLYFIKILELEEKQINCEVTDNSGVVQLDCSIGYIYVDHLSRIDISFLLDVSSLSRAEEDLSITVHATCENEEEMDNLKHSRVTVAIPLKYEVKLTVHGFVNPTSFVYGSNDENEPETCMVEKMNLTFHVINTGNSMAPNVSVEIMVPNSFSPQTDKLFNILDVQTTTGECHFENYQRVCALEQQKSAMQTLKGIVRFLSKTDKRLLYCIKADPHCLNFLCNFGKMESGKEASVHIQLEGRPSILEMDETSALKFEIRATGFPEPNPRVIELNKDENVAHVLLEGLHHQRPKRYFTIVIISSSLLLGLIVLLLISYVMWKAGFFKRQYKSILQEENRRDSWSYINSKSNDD

[8] = superoxide lowering in aged yeast cells, pilot screen, validation compound set (AID 2706;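 active = superoxide response below 65% of plate, a cut near 3 SD across the whole screen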;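 also: yeast exposed to compound for one week at 30 degrees C before staining; 100% = mean of all compound wells on the same plate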); settings: S. cerevisiae aging, superoxide DHE fluorescence; at 10 µM, stronger effect = lower value
[9] = target: Beta-adrenergic receptor kinase 1 (Homo sapiens) (UniProt P25098); experiment: GRK2 binders displacing RNA aptamer, biochemical, validation, human GRK2, bead flow cytometry (AID 488806;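 active = aptamer binding inhibition above 30%, about 3 SD of noise from non-fluorescent compounds; inactive = inhibition at or below 30%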); settings: bead-bound GRK2, FAM-aptamer displacement, at 10 µM, stronger effect = higher value
Beta-adrenergic receptor kinase 1 (Homo sapiens), sequence (P25098 whole entry, looked up): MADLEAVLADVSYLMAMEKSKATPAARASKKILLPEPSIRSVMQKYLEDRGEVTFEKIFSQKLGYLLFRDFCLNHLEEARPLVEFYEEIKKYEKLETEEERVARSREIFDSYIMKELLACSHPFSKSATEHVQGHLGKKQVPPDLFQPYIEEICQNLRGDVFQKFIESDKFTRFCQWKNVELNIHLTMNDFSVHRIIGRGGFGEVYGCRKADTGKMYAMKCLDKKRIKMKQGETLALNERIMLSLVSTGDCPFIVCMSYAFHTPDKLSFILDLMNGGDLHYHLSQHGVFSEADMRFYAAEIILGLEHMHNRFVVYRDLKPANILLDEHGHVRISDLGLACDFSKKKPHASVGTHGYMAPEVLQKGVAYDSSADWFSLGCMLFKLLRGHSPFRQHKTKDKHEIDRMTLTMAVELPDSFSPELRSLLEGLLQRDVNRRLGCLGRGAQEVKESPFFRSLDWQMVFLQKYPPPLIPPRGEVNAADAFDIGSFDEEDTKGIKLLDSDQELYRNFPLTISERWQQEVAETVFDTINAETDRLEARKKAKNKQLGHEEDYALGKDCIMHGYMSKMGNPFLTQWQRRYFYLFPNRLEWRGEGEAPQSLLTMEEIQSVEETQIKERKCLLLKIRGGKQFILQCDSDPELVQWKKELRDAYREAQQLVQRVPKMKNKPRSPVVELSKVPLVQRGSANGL

[10] = target: AP-2 complex subunit beta (Homo sapiens) (UniProt P63010); experiment: inhibitors of arrestin peptide binding to AP2, pilot screen, biochemical, validation set, GST-AP2 beads, flow cytometry (AID 504541;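 active = inhibition above 54%, about 3 SD of non-fluorescent compounds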;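 also: AP2 carries R879A mutation and is captured from E. coli lysate; bead-bound FITC arrestin peptide fluorescence measuring arrestin peptide binding to AP2; 0% = DMSO wells and 100% = excess unlabeled arrestin peptide control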); settings: FITC arrestin peptide, at 10 µM, stronger effect = higher value, AP2 beta2 appendage fragment, R879A mutant
AP-2 complex subunit beta (Homo sapiens), sequence (P63010 whole entry, looked up, the tested form may be a part, one chain of several): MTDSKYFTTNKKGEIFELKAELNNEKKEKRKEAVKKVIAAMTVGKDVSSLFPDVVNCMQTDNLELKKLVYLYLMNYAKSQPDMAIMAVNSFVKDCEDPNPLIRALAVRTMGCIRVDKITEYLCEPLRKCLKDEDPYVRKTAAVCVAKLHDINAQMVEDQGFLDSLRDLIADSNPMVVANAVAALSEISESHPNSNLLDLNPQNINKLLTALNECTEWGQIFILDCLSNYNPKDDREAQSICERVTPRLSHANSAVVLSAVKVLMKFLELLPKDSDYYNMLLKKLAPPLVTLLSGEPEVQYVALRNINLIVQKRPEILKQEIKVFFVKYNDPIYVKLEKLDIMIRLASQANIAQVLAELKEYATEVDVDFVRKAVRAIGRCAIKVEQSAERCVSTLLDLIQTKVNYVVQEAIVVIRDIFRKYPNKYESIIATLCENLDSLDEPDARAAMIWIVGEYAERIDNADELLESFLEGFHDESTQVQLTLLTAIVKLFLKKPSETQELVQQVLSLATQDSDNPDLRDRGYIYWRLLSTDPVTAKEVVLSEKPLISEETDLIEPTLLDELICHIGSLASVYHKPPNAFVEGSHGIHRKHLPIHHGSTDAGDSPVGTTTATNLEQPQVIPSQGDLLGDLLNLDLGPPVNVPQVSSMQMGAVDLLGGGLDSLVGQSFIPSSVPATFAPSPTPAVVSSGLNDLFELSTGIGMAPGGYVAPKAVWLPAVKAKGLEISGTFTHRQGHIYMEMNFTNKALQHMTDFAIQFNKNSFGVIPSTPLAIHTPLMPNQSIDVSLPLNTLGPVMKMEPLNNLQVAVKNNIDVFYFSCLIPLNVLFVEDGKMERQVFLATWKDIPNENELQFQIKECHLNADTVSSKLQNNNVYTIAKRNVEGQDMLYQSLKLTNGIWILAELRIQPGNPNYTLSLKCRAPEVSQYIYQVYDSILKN

[11] = yeast V-ATPase proton transport modulators, S. cerevisiae, pHLuorin, HTS validation (AID 504600; in the data active = response above about 15%;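 also: plate controls were DMSO for no effect and reference compound for full effect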); settings: S. cerevisiae pHLuorin cytosolic pH, at 10 µM, stronger effect = higher value
[12] = system: anti-desmoglein-3 scFv antibody binding to human DSG3; experiment: inhibitors of anti-DSG3 scFv binding to DSG3, pilot screen, biochemical, validation compound set, bead-based, flow cytometry (AID 588368;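 active = binding below the plate cutoff, the plate median minus 3 SD, with a reading above zero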;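 also: signal is the median channel fluorescence of bead-bound GFP antibody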); settings: Protein G beads, DSG3-Fc, scFv-GFP binding, at 10 µM, stronger effect = lower value
[13] = inhibitors of fungal efflux pumps CDR1, CDR2, MDR1, pilot screen, validation compound set, multiplex, phenotypic (AID 588506;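 active = efflux inhibition above 0.42, the validation set average plus 4 SD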;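 also: Nile Red retained in cells so higher fluorescence means more efflux inhibition; 0 = negative control wells and 1 = enniatin B 25 µM full block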); settings: S. cerevisiae pump-expressing triplex, Nile Red efflux flow cytometry; at 10 µM; stronger effect = higher value; the pumps come from Candida albicans
[14] = target: ATP-binding cassette sub-family B member 6 (Homo sapiens) (UniProt Q9NP58); experiment: ABCB6 transporter inhibitors, pilot screen, K562-ABCB6 cells, flow cytometry, validation set (AID 588550;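 active = inhibition above the screen-wide mean plus 3 SD, about 51%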;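 also: 0% = DMSO wells and 100% = benzethonium chloride 70 µM positive control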); settings: K562-ABCB6 porphyrin accumulation, 1 h, at 10 µM, stronger effect = higher value
ATP-binding cassette sub-family B member 6 (Homo sapiens), sequence (Q9NP58 whole entry, looked up): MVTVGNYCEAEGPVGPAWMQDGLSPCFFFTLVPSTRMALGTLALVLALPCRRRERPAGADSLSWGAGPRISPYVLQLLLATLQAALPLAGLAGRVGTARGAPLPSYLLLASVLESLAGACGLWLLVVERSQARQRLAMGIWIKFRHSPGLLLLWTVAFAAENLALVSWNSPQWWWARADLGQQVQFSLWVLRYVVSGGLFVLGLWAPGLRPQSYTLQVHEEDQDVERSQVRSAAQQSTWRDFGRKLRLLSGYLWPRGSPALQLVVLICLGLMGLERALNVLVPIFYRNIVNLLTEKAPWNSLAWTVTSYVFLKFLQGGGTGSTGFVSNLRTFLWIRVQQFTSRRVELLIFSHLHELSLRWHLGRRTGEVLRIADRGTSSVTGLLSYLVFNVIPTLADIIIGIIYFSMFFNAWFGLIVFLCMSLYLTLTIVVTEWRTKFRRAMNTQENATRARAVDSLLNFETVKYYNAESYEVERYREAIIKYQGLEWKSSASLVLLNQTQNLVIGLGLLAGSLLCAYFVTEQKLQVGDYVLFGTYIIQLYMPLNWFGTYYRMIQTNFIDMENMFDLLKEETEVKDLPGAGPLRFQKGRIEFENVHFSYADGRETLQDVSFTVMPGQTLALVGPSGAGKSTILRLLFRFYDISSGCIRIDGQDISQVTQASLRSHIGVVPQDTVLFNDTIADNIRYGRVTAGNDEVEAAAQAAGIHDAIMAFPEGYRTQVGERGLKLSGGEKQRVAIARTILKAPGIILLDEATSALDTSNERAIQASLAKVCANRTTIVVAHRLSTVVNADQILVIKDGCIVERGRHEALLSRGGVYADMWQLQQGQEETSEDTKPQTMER

[15] = promoters of myeloid differentiation in arrested cells, primary screen, cell-based, GFP/MAC1 double positive, flow cytometry, validation set (AID 588685;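 active = differentiation response of at least 50%, scaled between solvent and reference control, from cells with both markers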;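 also: compound exposure lasts four days before antibody staining and flow analysis; 0% = DMSO wells and 100% = 5 µM fulvestrant positive control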); settings: ER-HoxA9 marrow cells, stronger effect = higher value, normalized: vehicle 0, fulvestrant 100

Row | Structure (SMILES) | percent of DMSO control GFP [1] | GFP response vs DMSO [2] | percent response of DMSO control [3] | GFP response vs DMSO [4] | GFP response, % of DMSO [5] | double positive events [6] [%] | vesicle binding response [6] | inhibition [7] | superoxide response (% of plate) [8] | aptamer binding inhibition [9] | inhibition [10] | response [11] | binding (% of control) [12] | efflux inhibition (fraction of control) [13] | inhibition [14] | differentiation response [15]
1 | CCCCNc1cc(C(=O)O)cc(S(N)(=O)=O)c1Oc1ccccc1 | 102% (inactive) | 103% (inactive) | 97.9% (inactive) | 89.3% (inactive) | 102% (inactive) | 52.3 | 179% (inactive) | 16.6% (inactive) | 96.1% (inactive) | 6% (inactive) | 1.29% (inactive) | 10.1% (inactive) | 99.5% (inactive) | 0.06 (inactive) | 11% (inactive) | -9.89% (inactive)
2 | CC1(C)c2ccccc2N2CC(=O)N(CC(N)=O)C21C (centres undefined) | 103% (inactive) | 99.9% (inactive) | 103% (inactive) | 109% (inactive) | 105% (inactive) | 61.8 | 243% (inactive) | -5.84% (inactive) | 108% (inactive) | 3% (inactive) | -1.94% (inactive) | 3.96% (inactive) | 97.8% (inactive) | -0.35 (inactive) | 11% (inactive) | -21.2% (inactive)
3 | COc1ccc2nc(NC(=O)Nc3ccccc3)sc2c1 | 105% (inactive) | 96.9% (inactive) | 111% (inactive) | 89.3% (inactive) | 96% (inactive) | 50.6 | 173% (inactive) | 10% (inactive) | 92.7% (inactive) | -1% (inactive) | 0.98% (inactive) | 70.8% (active) | 95.7% (inactive) | -0.47 (inactive) | 1% (inactive) | -22.8% (inactive)
4 | COc1ccc2[nH]cc(CCNC(=O)C3CCCNC3=O)c2c1 (centres undefined) | 103% (inactive) | 97.9% (inactive) | 104% (inactive) | 104% (inactive) | 105% (inactive) | 57.5 | 218% (inactive) | -2.11% (inactive) | 100% (inactive) | -7% (inactive) | -18.5% (inactive) | 2.02% (inactive) | 103% (inactive) | -0.24 (inactive) | 7% (inactive) | 6.26% (inactive)
5 | COc1ccc(-c2[nH]ncc2C=O)cc1OC | 99.3% (inactive) | 96.9% (inactive) | 106% (inactive) | 91.3% (inactive) | 95.8% (inactive) | 52 | 201% (inactive) | -1.17% (inactive) | 93.7% (inactive) | 2% (inactive) | 11.3% (inactive) | 3.37% (inactive) | 101% (inactive) | -0.12 (inactive) | 8% (inactive) | -11.5% (inactive)
6 | COC(=O)c1ccc(=O)n(Cc2ccco2)c1 | 94.7% (inactive) | 92.8% (inactive) | 97.9% (inactive) | 92.3% (inactive) | 96.9% (inactive) | 58.2 | 166% (inactive) | -6.77% (inactive) | 86.5% (inactive) | -2% (inactive) | -1.44% (inactive) | -0.2% (inactive) | 94.6% (inactive) | -0.16 (inactive) | 12% (inactive) | -8.27% (inactive)
7 | O=C1CCCN1CCCn1cnc2c([nH]c3ccc(F)cc32)c1=O | 105% (inactive) | 104% (inactive) | 101% (inactive) | 89.3% (inactive) | 101% (inactive) | 57.6 | 124% (inactive) | 10.9% (inactive) | 114% (inactive) | -1% (inactive) | -10.6% (inactive) | 1.63% (inactive) | 100% (inactive) | -0.28 (inactive) | 10% (inactive) | -27.6% (inactive)
8 | CC(=O)OCC(=O)[C@@]12OC(C)(C)O[C@@H]1C[C@H]1[C@@H]3C[C@H](F)C4=CC(=O)C=C[C@]4(C)[C@@]3(F)[C@@H](O)C[C@@]12C | 104% (inactive) | 107% (inactive) | 106% (inactive) | 100% (inactive) | 105% (inactive) | 64.6 | 212% (inactive) | 3.49% (inactive) | 94.7% (inactive) | 0% (inactive) | 2.71% (inactive) | 1.38% (inactive) | 91.8% (inactive) | 0.03 (inactive) | 8% (inactive) | 19.2% (inactive)
9 | C[C@@H]1C[C@H]2[C@@H]3CCC4=CC(=O)C=C[C@]4(C)[C@@]3(F)[C@@H](O)C[C@]2(C)[C@H]1C(=O)CO | 102% (inactive) | 97.9% (inactive) | 109% (inactive) | 81.3% (inactive) | 96.6% (inactive) | 54.1 | 226% (inactive) | -12.4% (inactive) | 107% (inactive) | -2% (inactive) | -3.18% (inactive) | -6.95% (inactive) | 97.8% (inactive) | -0.12 (inactive) | 6% (inactive) | -11.5% (inactive)
